# Columns and labels:
# Assay in all cases: PBM binding z-score (relative to random genomic background probes); higher = stronger binding; sequences stand for … in GC…GCGATTGACAGCGTAGAATGAAGG
# [1] = tested on: FXR:RXRa (NR concentration 270 nM, RXRa partner concentration 90 nM)
# Procedure, shortened: (§1)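 Binding buffer was PBS pH 7.4 with 2% milk, 0.02% Triton X-100, 1 mM DTT, 0.2 mg/mL BSA and 0.4 mg/ml salmon testes DNA. In it, ligand-free nuclear receptor dimers were incubated 1 h on custom Agilent 4×180K protein-binding microarrays carrying double-stranded probes. Antibodies against each partner (one per run) detected binding, and z-scores were calculated against random background probes after regression normalization of scanned fluorescence.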
# [2] = tested on: LXRa:RXRa (NR concentration 270 nM, RXRa partner concentration 90 nM)
# Procedure, shortened: as §1
# [3] = tested on: LXRa homodimer (NR concentration 270 nM)
# Procedure, shortened: as §1
# [4] = tested on: LXRb:RXRa (NR concentration 270 nM, RXRa partner concentration 90 nM)
# Procedure, shortened: as §1
# [5] = tested on: LXRb homodimer (NR concentration 270 nM)
# Procedure, shortened: as §1
# [6] = tested on: PPARa:RXRa (NR concentration 270 nM, RXRa partner concentration 90 nM)
# Procedure, shortened: as §1
# [7] = tested on: PPARg:RXRa (NR concentration 180 nM, RXRa partner concentration 90 nM)
# Procedure, shortened: as §1
# [8] = tested on: PPARg:RXRa 270nM:90nM, anti-RXR (NR concentration 270 nM, RXRa partner concentration 90 nM)
# Procedure, shortened: as §1
# [9] = tested on: PPARg:RXRa 30nM:10nM, anti-RXR (NR concentration 30 nM, RXRa partner concentration 10 nM)
# Procedure, shortened: as §1
# [10] = tested on: PPARg:RXRa 90nM:30nM, anti-RXR (NR concentration 90 nM, RXRa partner concentration 30 nM)
# Procedure, shortened: as §1
Sequence,PBM binding z-score [1],PBM binding z-score [2],PBM binding z-score [3],PBM binding z-score [4],PBM binding z-score [5],PBM binding z-score [6],PBM binding z-score [7],PBM binding z-score [8],PBM binding z-score [9],PBM binding z-score [10]
TCTTGTAGATCAAGAAGGTTAAGAAAGCCTGAGT,0.542,0.704,-0.24,0.833,-0.584,1.44,-0.11,1.65,2.96,2.31
TCTAGTTGGTCAAAGCTCACACACTCGAAATGCG,0.576,0.551,0.233,0.661,0.421,1.58,2.21,4.31,3.89,4.23
TCTTGTAGATCAACAGGAGGTTAAGCAAGATCGA,0.257,0.838,-0.069,0.853,-0.368,1.48,0.076,1.47,2.39,1.74
CGAACTAGGTAATTGACAGGACAGTGAATAGTAA,-0.398,-0.336,0.0257,-0.434,-0.603,0.979,1.09,0.555,0.0511,0.213
ACTAGCAGGCCAAGTATGGGTCACTCAAACAAAG,0.0234,0.143,-0.148,0.932,-0.854,1.74,0.661,0.755,-0.094,0.375
CCTGCTGGGTCAATGGTCAGCTAAAGCAGCTCGC,2.08,1.41,-0.526,1.11,-0.873,2.95,3.53,4.63,1.83,3.72
TCAGACAGGTGAAGGAAACTCAGGTACGCAGTCG,0.911,1.04,0.00488,0.561,0.0545,1.05,0.717,2.37,4.29,3.32
TCATATAGGTAAAGGTTAAAGTCGAACGATATGA,2.25,3.83,0.888,2.89,0.157,4.34,5.57,5.57,5.06,5.73
TAGCCTAGGTCATTCAGGGGCCAGTATCGAAAGC,4.39,3.78,0.945,3.2,1.1,3.76,1.95,2.11,0.0848,0.958
CCTGCTACGTCATGGTCAGCTAATCTACAGTATG,-0.508,-0.217,-0.512,-0.505,-0.327,-0.4,0.216,-0.67,-0.17,-0.333
TCTGCTAGGTCAACGATGCTCAGCTAATCTGCTA,2.94,1.88,-0.569,1.22,-0.547,3.02,2.04,2.92,1.7,2.32
TCGGGTAGGTTAGTCGGGGCATTCAGCCAACATA,0.578,0.368,0.422,1.38,0.98,1.01,-0.189,0.977,1.92,1.22
CGTCCAAGGTCAGCAGGCCAGTGAAAGCGACGTG,4.9,3.41,-0.314,2.31,-0.659,4.69,2.86,3.35,0.155,1.84
CATCAAAGTTCAACTAAGGTAACGTAAAGCACGC,7.36,6.82,5.03,4.54,3.07,5.03,3.96,4.67,2.12,3.32
CGTCCAAGGTCATAGGAGGTCAGTAAAGACAGAT,7.75,7.7,5.05,6.36,1.18,5.96,5.82,6.05,2.41,4.8
CGAACGAGGGCACGAGTTGATAGCAAATGCCGAT,0.992,0.567,-0.547,0.453,-0.624,2.28,2.4,1.99,0.448,1.44
CCTAGTTGGTGAAGGTCACACACGCTATAGGTAC,2.89,3.37,1.45,3.42,0.755,3.66,2.32,3.03,1.1,1.97
ATATGTAGGTTTAGGGTCATTCAGGTTGGTTCGC,4.11,3.91,1.71,3.97,1.36,4.59,5.96,6.54,4.91,6.7
TCATATAGGTAAAGATGAAAGTCGAACGATATGA,0.255,0.326,-0.224,0.183,-0.264,0.972,1.38,2.08,3.79,3.02
TCTAGTTGGTCACGGAGGTCAAACACGACGGGTA,4.19,4.67,4.58,4.25,1.38,4.39,3.25,4.13,3.76,4.08
GCTAGCAGGCCATTTGGGTCACTCAATGACGGGC,0.232,-0.126,-0.618,-0.0783,-0.885,1.34,0.697,0.632,-0.477,-0.0514
ATTGAAAGGTCGAGGTGAGTATAGAGAAAGGGAA,4.46,3.8,0.427,2.93,1.15,4.7,4.5,3.84,1.72,3.01
GGAACGAGGGCAAGTTCATAGCAGAGTTTGATGG,2.59,1.97,0.721,1.46,-0.0122,2.95,2.11,2.35,0.471,1.57

# Reference: the supplement of paper PMC6555819
